Measured values taken from article PMC5540273 (PLoS ONE, 2017).
Values joined by “and” are separate entries in the source; they are usually repeats but may differ in a detail not shown here. Equal values may be shown once. Read-outs that look alike come from different tables or passages of the source.

Legend:
DDR2 = conditions: concentration: 1 μM, replicates: in singlicate, n = 1
DLK = tested on: T1, DLK; conditions: concentration: 1 μM, replicates: in singlicate, n = 1
T1 construct: gene MAP3K12

DMPK2 = tested on: T2, DMPK2; conditions: concentration: 1 μM, replicates: in singlicate, n = 1
T2 construct: gene CDC42BPG

DMPK = conditions: concentration: 1 μM, replicates: in singlicate; n = 1
DRAK1 = tested on: T3, DRAK1; conditions: concentration: 1 μM, replicates: in singlicate; n = 1
T3 construct: gene STK17A

DRAK2 = tested on: T4, DRAK2; conditions: concentration: 1 μM, replicates: in singlicate, n = 1
T4 construct: gene STK17B

DYRK1A = conditions: concentration: 1 μM, replicates: in singlicate; n = 1
DYRK1B = conditions: concentration: 1 μM, replicates: in singlicate, n = 1
DYRK2 = conditions: concentration: 1 μM, replicates: in singlicate; n = 1
EGFR = conditions: concentration: 1 μM, replicates: in singlicate, n = 1
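Note: KINOMEscan kinase panel screen.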

| Compound | %Inh (DDR2) [%] | %Inh (DLK) [%] | %Inh (DMPK2) [%] | %Inh (DMPK) [%] | %Inh (DRAK1) [%] | %Inh (DRAK2) [%] | %Inh (DYRK1A) [%] | %Inh (DYRK1B) [%] | %Inh (DYRK2) [%] | %Inh (EGFR) [%] | %Inh (DDR2; 1 µM) | %Inh (DLK; 1 µM) | %Inh (DMPK2; 1 µM) | %Inh (DRAK2; 1 µM) | %Inh (DYRK1B; 1 µM) | %Inh (EGFR; 1 µM) |
| --- | --- | --- | --- | --- | --- | --- | --- | --- | --- | --- | --- | --- | --- | --- | --- | --- |
| C[C@H]1CC[C@@H](C(=O)Nc2ccccc2)CN1c1cc(-c2ccc3c(N)n[nH]c3c2)nc(N)n1 [GSK2283293] | 5 | 25 | 11 | 0 | 97.9 | 64 | 17 | 0 | 7 | 30 | – | – | – | – | – | – |
| COc1ccc(-c2nc3n(c2-c2ccncc2)CCC3)cc1 [SKF-104493] | – | – | – | 0 | 0 | – | 0 | – | 0 | – | 31% and 51% | 0% and 20% | 0% and 15% | 2% and 0% | 0% and 5% | 0% and 15% |
| CCc1nc(-c2cccc(N(C)S(=O)(=O)c3ccccc3)c2)c(-c2ccnc(Nc3ccc(N4CCN(C(C)=O)CC4)nc3)n2)s1 [GSK1645895] | 5 | 0 | 22 | 0 | 3 | 0 | 0 | 0 | 29 | 79 | – | – | – | – | – | – |
| Cl.Cl.c1ccc(-c2cc3ccncc3cc2OC2CCNCC2)cc1 [GSK1122999] | 0 | 31 | 18 | 0 | 21 | 0 | 13 | 15 | 21 | 23 | – | – | – | – | – | – |
| O=C(c1ccc(-c2cc(-c3c[nH]nc3-c3ccccn3)ccn2)cc1)N1CCCC1 [GW792479] | 24 | 0 | 0 | 0 | 0 | 10 | 0 | 0 | 0 | 27 | – | – | – | – | – | – |
| Cc1ccc(O)cc1Nc1cc(C(F)(F)F)nc2ccc(-c3ccncc3)cc12 [GW630823] | 0 | 0 | 4 | 0 | 21 | 11 | 0 | 7 | 0 | 15 | – | – | – | – | – | – |
| O=C(Nc1n[nH]c2nc(-c3ccco3)c(Br)cc12)c1ccc(CN2CCCC2)cc1.O=C(O)[C@H](O)[C@@H](O)C(=O)O [SB-742352] | 0 | 0 | 0 | 0 | 42 | 20 | 0 | 0 | 14 | 8 | – | – | – | – | – | – |
| Fc1ccc(-c2ncn(CCCNCc3ccccc3)c2-c2ccncc2)cc1 | 3 | 0 | 55 | 3 | 0 | 0 | 22 | 22 | 10 | 17 | – | – | – | – | – | – |
| Cc1ccc(NC(=O)c2cccc(C#N)c2)cc1-c1ccc(C(=O)Nc2ccncc2)cc1 [GSK1398463] | 82 | 0 | 6 | 0 | 0 | 1 | 31 | 19 | 19 | 36 | – | – | – | – | – | – |
| COc1ccc(-c2oc3ncnc(N)c3c2-c2ccc(OC)cc2)cc1 [SB-589132] | 70 | 52 | 2 | 0 | 4 | 0 | 15 | 0 | 18 | 0 | – | – | – | – | – | – |
| COc1ccc(Nc2nccc(N3CCC(NC(=O)Nc4ccc5c(c4)OCO5)C3)n2)cc1 (stereo not drawn) [GSK1379745] | 21 | 35 | 20 | 0 | 0 | 0 | 8 | 5 | 7 | 25 | – | – | – | – | – | – |
| FC(F)(F)c1ccc(-c2cc(-c3c[nH]nc3-c3ccccn3)ccn2)cc1 [GW599550] | 17 | 41 | 0 | 4 | 10 | 0 | 10 | 23 | 0 | 18 | – | – | – | – | – | – |
| CCC(CC)(CC)n1cnc2c(N)ncnc21 [SKF-97620] | 24 | 0 | 0 | 7 | 7 | 25 | 0 | 0 | 20 | 0 | – | – | – | – | – | – |
| Cc1cccc(-c2nc(Nc3ccc4[nH]nnc4c3)c3ccccc3n2)n1 [GW867587] | 37 | 0 | 0 | 0 | 0 | 0 | 0 | 0 | 26 | 0 | – | – | – | – | – | – |
| CC(C)(C)OC(=O)NC1CCCN(c2cc(-c3ccc4c(N)n[nH]c4c3)nc(N)n2)C1 (stereo not drawn) [GSK2286096] | 0 | 2 | 0 | 0 | 96.3 | 0 | 14 | 100 | 80 | 27 | – | – | – | – | – | – |
| CN1CCC(n2cnc(-c3ccc(F)cc3)c2-c2ccnc(NC3CCNCC3)n2)CC1 [SB-229482] | 0 | 0 | 18 | 22 | 0 | 0 | 0 | 23 | 6 | 17 | – | – | – | – | – | – |
| CS(=O)(=O)CCNCc1nc(-c2ccc3ncnc(Nc4ccc(OCc5cccc(F)c5)c(Cl)c4)c3c2)cs1.Cl [GW583340] | 20 | 2 | 0 | 0 | 7 | 17 | 12 | 20 | 16 | 99.9 | – | – | – | – | – | – |

| Compound | %Inh (DDR2) [%] | %Inh (DLK) [%] | %Inh (DMPK2) [%] | %Inh (DMPK) [%] | %Inh (DRAK1) [%] | %Inh (DRAK2) [%] | %Inh (DYRK1A) [%] | %Inh (DYRK1B) [%] | %Inh (DYRK2) [%] | %Inh (EGFR) [%] | %Inh (DDR2; 1 µM) | %Inh (DLK; 1 µM) | %Inh (DMPK2; 1 µM) | %Inh (DRAK2; 1 µM) | %Inh (DYRK1B; 1 µM) | %Inh (EGFR; 1 µM) |
| --- | --- | --- | --- | --- | --- | --- | --- | --- | --- | --- | --- | --- | --- | --- | --- | --- |
| CSc1ccc(NC2=C(c3ccccc3Cl)C(=O)NC2=O)cc1 [SB-342411] | 0 | 0 | 0 | 0 | 0 | 0 | 67 | 78 | 3 | 18 | – | – | – | – | – | – |
| Cl.Fc1ccccc1COc1ccc(Nc2ncnc3ccc(-c4nnc(C(F)(F)F)o4)cc23)cc1Cl [GW424170] | 18 | 11 | 11 | 0 | 4 | 0 | 4 | 0 | 11 | 99.4 | – | – | – | – | – | – |
| CCc1nc(-c2cccc(C)c2)c(-c2ccnc(NC(=O)c3ccccc3)c2)s1 | 1 | 6 | 8 | 0 | 0 | 0 | 18 | 50 | 10 | 24 | – | – | – | – | – | – |
| O=C(Nc1ccccc1)Nc1ccc(Oc2ccc3nccn3n2)cc1 | 100 | 18 | 0 | 6 | 0 | 0 | 0 | 30 | 70 | 23 | – | – | – | – | – | – |
| Nc1n[nH]c2nnc(-c3ccccc3)cc12 [SB-517389] | 7 | 0 | 0 | 0 | 0 | 0 | 72 | 92.4 | 57 | 34 | – | – | – | – | – | – |
| CC(C)(C)c1ccc(-n2cnc3c(N)ncnc32)cc1 [SKF-97263] | 13 | 0 | 0 | 0 | 85 | 5 | 15 | 21 | 3 | 38 | – | – | – | – | – | – |
| CNc1nccc(-c2c(-c3ccc(F)cc3)ncn2C2CCN(C)CC2)n1 [SB-222903] | 58 | 0 | 21 | 1 | 0 | 0 | 0 | 0 | 0 | 8 | – | – | – | – | – | – |
| O=C(CCO)NCCn1ccc2ncnc(Nc3ccc(Oc4cccc(C(F)(F)F)c4)c(Cl)c3)c21 | 0 | 0 | 0 | 0 | 0 | 0 | 0 | 12 | 0 | 100 | – | – | – | – | – | – |
| Cc1ccc(C)c(NC(=O)NCCNc2ccnc(Nc3ccc(F)cc3)n2)c1 [GSK1379878] | 15 | 38 | 0 | 0 | 5 | 3 | 0 | 1 | 3 | 10 | – | – | – | – | – | – |
| N#Cc1ccc(Oc2ccc(Nc3ncnc4cc[nH]c34)cc2Cl)cc1 | 0 | 0 | 4 | 0 | 32 | 1 | 1 | 15 | 0 | 96.7 | – | – | – | – | – | – |
| CNc1nccc(-c2c(-c3ccc(F)cc3)ncn2CCCN2CCOCC2)n1 [SB-222516] | 0 | 1 | 93 | 7 | 12 | 15 | 6 | 48 | 15 | 10 | – | – | – | – | – | – |
| FC(F)(F)c1cc(Nc2nccc(-c3c(-c4ccc(Cl)cc4)nn4ncccc34)n2)ccc1Cl [GW829351] | 30 | 0 | 19 | 0 | 0 | 0 | 0 | 0 | 0 | 24 | – | – | – | – | – | – |
| COC(=O)c1c(-c2ccccc2)c2cc(Cl)ccc2c(=O)n1Cc1ccc(S(C)(=O)=O)cc1 | 5 | 0 | 0 | 0 | 0 | 3 | 17 | 10 | 44 | 6 | – | – | – | – | – | – |
| C[C@@H]1CCN(C(=O)CO)C[C@@H]1N(C)c1ncnc2[nH]ccc12 | 0 | 0 | 0 | 8 | 3 | 13 | 0 | 0 | 0 | 1 | – | – | – | – | – | – |
| NC(=O)c1sc(-n2cnc3ccccc32)cc1OCc1ccccc1F [GSK1024306] | 25 | 38 | 0 | 0 | 4 | 0 | 4 | 0 | 17 | 84 | – | – | – | – | – | – |
| OCCOCCn1ccc2ncnc(Nc3ccc(Oc4cccc(Cl)c4)c(Cl)c3)c21 | 0 | 0 | 0 | 0 | 0 | 0 | 0 | 0 | 0 | 100 | – | – | – | – | – | – |
